The record followed here is PubChem BioAssay.

Tested on in the first assay: not listed separately
The assay is described as follows: anti-His antibody binders, primary screen, artefact control for SMM control protein annotation, biochemical, small-molecule microarray, 635 nm fluorescence (AID 1128).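 Also: score merges feature fluorescence with signal-to-noise for each printed compound spot.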 Particulars: anti-His Alexa647 antibody binding, higher = more signal.
`COC(=O)c1c(CC[C@@H](CO)NC(=O)N[C@@H](Cc2ccccc2)Cn2cc(-c3cncn3C)nn2)oc(C(C)=O)c1C(=O)OC`: the composite z-score worked out at 0.579.
`O=C1O[C@@H](c2ccccc2)[C@@H](c2ccccc2)N2[C@@H](c3ccc(O)cc3)[C@]3(C(=O)Nc4ccc(C#CC5=CCCCC5)cc43)[C@@H](C(=O)N3CCCCCCC3)[C@H]12`: the composite z-score came out at 1.22.
The same measure, in the same setting: with `COC(=O)C1=CC(CCCO)=CC(C2CC2)N(Cc2cccc(OC(F)(F)F)c2)C=C1C(=O)OC` (stereo unspecified) the figure was 1; with `COCCOC(=O)N1C(=O)[C@@]2(c3cc(C#CCC(C(=O)OC)C(=O)OC)ccc31)[C@H](C(=O)N1CCCCCCC1)[C@H]1C(=O)O[C@H](c3ccccc3)[C@H](c3ccccc3)N1[C@@H]2c1ccccc1OCCO`, 2.09; with `COCCOC(=O)N1C(=O)[C@@]2(c3cc(C#CCCO)ccc31)[C@H](c1ccccc1OCCO)N1[C@H](c3ccccc3)[C@H](c3ccccc3)OC(=O)[C@H]1[C@@H]2C(=O)N1CCc2cc(OC)c(OC)cc2C1`, 1.86.
Same read-out and setting: then `COC(=O)[C@@H]1N=C(c2ccc(OCCCO)cc2)O[C@@H]1c1ccccc1CN=[N+]=[N-]`, with -0.125; and `COC(=O)[C@H](Cc1ccc(O)cc1)N1CC2=CCCC=C[C@@H]2[C@H]1[C@H](O)Cc1ccccc1`, with 0.0409; and `C=CC[C@@]1(C(=O)N(C)C)N=C(c2ccc(OCCCO)cc2)O[C@@H]1c1ccccc1`, with 2.63.

For the next assay, the system named is Human papillomavirus type 1a E7 protein (residues 1-88). Briefly: HPV1a E7 small-molecule binders, primary screen, biochemical, small-molecule microarray, residues 1-88, 635 nm (AID 1129). Particulars: small-molecule microarray binding, fluorescence 635 nm; higher = more signal.
Molecule `CO[C@H]1O[C@H](CO)[C@@H](OC(=O)Nc2ccccc2)[C@@H]2OC(=O)[C@H](Cc3ccccc3)C/C=C/C[C@@H](Cc3ccccc3)C(=O)O[C@@H]12` showed a composite z-score of 1.13.
Same read-out and setting: then `CCCCC(=C=CC[C@@H](O)c1ccc(OCCO)cc1)C[C@@H](O)c1ccccn1`, with 0.731; and `C=CCC(OC(C)=O)[C@@H]1[C@@H](N(Cc2cccc3ccccc23)C(=O)c2ccc(-c3ccccc3)cc2)c2cc(OCCCO)ccc2N1C(=O)c1ccc2ccccc2n1` (stereo partly specified), with 0.263.
The same measure, in the same setting: with `COCCOC(=O)N1C(=O)[C@@]2(c3cc(C#CC4(O)CCCCCC4)ccc31)[C@H](c1ccc(OCCO)cc1)N1[C@H](c3ccccc3)[C@H](c3ccccc3)OC(=O)[C@H]1[C@@H]2C(N)=O` the figure was 1.15; with `COc1ccc([Si](C)(C)[C@H]2[C@H](CCO)O[C@@]3(C(=O)N(Cc4ccc(N5CCOC5=O)cc4)c4ccccc43)[C@@H]2C)cc1`, 0.516.
Same read-out and setting: with `Cc1c(-c2ccc(-c3ccc(Cl)c(Cl)c3)o2)nc(-c2ccccc2)c2c1CO[Si]2(C(C)C)C(C)C` the figure was 0.168; with `O=C1OCCC=C[C@H]2OC34C=CCN(CCN5CCOCC5)C(=O)[C@H]3N(CCCO)C(=O)[C@@H]4C12` (stereo partly specified), -1.11; with `COC(=O)[C@@]1(Cc2ccc(F)cc2)[C@H]2c3cc(C(=O)N(C)C)n(CCO)c3C[C@H]2CN1C(=O)c1ccccc1`, 0.889.
Molecule `CC(C)C[C@H]1NC(=O)[C@@H](C)NC(=O)[C@@]23C(=O)N[C@@H](Cc4ccccc4)C2[C@H](C)[C@@]2(C)O[C@H]2C3/C=C/C/C=C\CNC1=O` (stereo partly specified) came in with a composite z-score of 0.633.
The same measure, in the same setting: then `N#Cc1ccc(C(O)C2C=CC3C(=O)N(c4ccccc4)C(=O)C3N2Nc2ccc([N+](=O)[O-])cc2)cc1` (stereo unspecified), with 1.25; and `CN(C)CCCC[C@@H]1NC(=O)[C@@H]2C[C@H](C(=O)NCc3ccc(F)cc3)[C@H](c3ccc(O)cc3)N2C1=O`, with 0.0709.
In turn, `CC(=O)c1ccc(C(O)C2C=CC3C(=O)N(C)C(=O)C3N2NC(=O)OC(C)(C)C)cc1` (stereo unspecified) returned a composite z-score of 1.23.
For `CO[C@H]1O[C@H](CO)[C@@H](OC(=O)Nc2ccc3c(c2)OCO3)[C@@H]2OC(=O)[C@@H](Cc3ccccc3)C/C=C/C[C@H](Cc3ccccc3)C(=O)O[C@@H]12`, the composite z-score was found to be 1.18.
Still for that read-out and setting: then `O=C1NC(=O)C2C1C=CC(C(O)c1cccc(O)c1)N2Nc1ccc(Cl)cc1Cl` (stereo unspecified), with -0.0332; and `Cc1ccc(S[C@]2(C(=O)NCCCN(C)C)CC(=O)N(Cc3ccccc3Cl)[C@@H]2c2ccc(CO)cc2I)cc1`, with -0.522; and `O=c1cccc(-c2ccccc2C(F)(F)F)o1`, with 0.389.
The same measure, in the same setting: with `COCCOC(=O)N1C(=O)[C@@]2(c3cc(C#CCC(C(=O)OC)C(=O)OC)ccc31)[C@H](c1ccc(OCCO)cc1)N1[C@H](c3ccccc3)[C@H](c3ccccc3)OC(=O)[C@H]1[C@@H]2C(=O)N1CCCCCCC1` the figure was 1.21; with `C[C@H]1NC(=O)C([C@@H](C)OCc2ccccc2)NC(=O)[C@@]23C(=O)N[C@@H](Cc4ccccc4)C2[C@H](C)[C@@]2(C)O[C@H]2C3/C=C/C/C=C\CNC1=O` (stereo partly specified), -0.728.
